Sampled rows, rich in hits. Any-hit rate of the full collection: about 3%.
SNCA viab count: GF-AFC viability counterscreen for inhibitors of alpha-synuclein gene (SNCA) expression | AID 1671193, 2021 | 150,000 compounds, 0.12% hits | HEK-293-SNCA-luc viability, GF-AFC fluorescence, 24 h | Potency, µM (doses to about 57.1 µM), hits mostly cytotoxic; note: nearly all actives have a fitted effect of over 30% in size
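Cytotoxicity counterscreen: after 24 h compound treatment of genome-edited SNCA-luciferase HEK-293 cells, live-cell protease substrate GF-AFC read by fluorescence after 30 min; activity scaled between DMSO (0%) and medium-only (-100%), curves Hill-fitted.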
SNCA expr inh: Primary qHTS assay for inhibitors of alpha-synuclein gene (SNCA) expression | HEK-293 SNCA-luciferase knock-in, luminescence, 24 h | Potency, µM (top dose mostly 57.2 µM), most hits filed as inhibitors | 140,000 compounds, 0.17% hits; note: nearly all actives have a fitted effect of over 45% in size
KDM5B inhibitor: Primary screen for KDM5B Histone Demethylases FDH-coupled qHTS | 220,000 compounds, 2.6% hits | KDM5B demethylase, FDH-coupled NADH fluorescence (FDH is formaldehyde dehydrogenase) | AID 1347165, 2019 | Potency, µM (top dose mostly 57.7 µM), most hits filed as inhibitors | Lysine-specific demethylase 5B (Homo sapiens), Q9UGL1; note: nearly all actives have a fitted effect of over 70% in size
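Inhibition is measured as reduced NADH fluorescence generation from FDH coupling to formaldehyde release. Truncated KDM5BΔAP at 200 nM final acts on H3K4me3 peptide (12.5 µM in substrate mix) in pH 7.5 HEPES buffer with Tween-20, 30 min, room temperature.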
IP6K1 inhibitor: Primary qHTS assay for small molecule inhibitors of Inositol hexaphosphate kinase 1 (IP6K1); Inositol hexakisphosphate kinase 1 (Homo sapiens), Q92551; IP6K1 kinase, ADP-Glo luminescence, 2 h; hits give low values; activity change, % (series mostly up to about 58 µM); 140,000 compounds, 0.81% hits; AID 1645851, 2021; in the data active = activity change below about -25%
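ADP-Glo luminescence measures ADP made by human IP6K1 during a 2 h RT reaction with ATP/IP6 (mix at 1.3 mM/130 uM); top library doses 57.5 and 19.1 uM final.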
Each line names hits and unclear results; the compound was inactive in the other large screens. Unless noted, calls come from the whole dose curve; as a rule, active = well fitted curve in the direction sought with a large enough effect; inconclusive = small, poorly fitted or top-dose-only effect, or another doubt; inactive = no such curve, though single readings can be large; an effect the other way counts as inactive or inconclusive.

O=c1[nH]c(C2CCCN(Cc3cccc(-c4ccc(F)cc4F)c3)C2)nc2ccc(F)cc12 (stereo not given)	SNCA expr inh inconclusive, KDM5B inhibitor inconclusive
COc1cccc(CN2C[C@@H](Oc3ccccc3)C[C@H]2C(N)=O)c1	none (no result: KDM5B inhibitor)
Cc1cn2nc(C(=O)N3CCN(C4CCCCC4)CC3)cc2c(N(C)Cc2ccccc2)n1	KDM5B inhibitor inconclusive
COc1ccc(-c2cc3nc4c(c(=O)n3[nH]2)CN(C(=O)c2cc(CN3CCOCC3)on2)CC4)cc1	SNCA expr inh inconclusive, KDM5B inhibitor 8.9µM
CNc1nc2c(s1)C(c1cccc(F)c1)CC(=O)N2 (stereo not given)	SNCA expr inh inconclusive, KDM5B inhibitor 28µM, IP6K1 inhibitor -67
CO[C@@H]1COCC[C@H]1NC(=O)CCc1ccc(-c2ccc(Cl)cc2)[nH]1	KDM5B inhibitor 28µM
Cc1ccc(-c2cc(N3CCC(CNC(=O)c4cccc(N(C)C)c4)CC3)n[nH]2)cc1	KDM5B inhibitor 28µM
O=C(NC1CCN(c2cc(-c3ccc(F)cc3)[nH]n2)CC1)c1cccc2[nH]ccc12	KDM5B inhibitor 32µM
COc1ccc(C(=O)N[C@@H]2CCC[C@@H]2C(=O)NCCc2ccccn2)cn1	SNCA viab count inconclusive
CN(C)CCCNCc1ccccc1	none (no result: SNCA viab count, SNCA expr inh, IP6K1 inhibitor)
CN(CC#N)C(=O)c1cc(-c2ccc(C(F)(F)F)cc2)nc2c1cnn2C	none (no result: SNCA viab count, SNCA expr inh, KDM5B inhibitor)
Cc1noc(C)c1-c1cc2c(c(-c3cccc(CO)c3)c1)C(=O)N(C)C2	none
COc1ccc(NC(=O)c2cc3c(N(C)Cc4ccccc4)nc(C)cn3n2)cc1OC	SNCA viab count inconclusive, KDM5B inhibitor 32µM
CCOC(=O)[C@@H]1CN(C(=O)COc2ccccc2)[C@H]2c3ccccc3O[C@@H]12	none (no result: SNCA viab count, SNCA expr inh, KDM5B inhibitor)
NC(=O)COc1ccc(C(=O)N[C@@H]2CN(Cc3ccccn3)CCC[C@H]2O)cc1	KDM5B inhibitor 32µM
CCc1noc(-c2cccn3c(CNC(=O)c4cccc(F)c4)nnc23)n1	KDM5B inhibitor 22µM
Nc1ccc2ncnc(N3CCCC3)c2c1	KDM5B inhibitor 28.2µM
CCn1nccc1C(=O)NCc1cc(C)cc2c(C)c(-c3ccccc3)[nH]c12	SNCA viab count inconclusive, KDM5B inhibitor 13µM
COc1cc(-c2onc(C)c2C(=O)NCCCOC(C)C)cc(OC)c1OC	KDM5B inhibitor 32µM
COC(=O)c1c(C)sc2c1OC(N)=C(C#N)C21C(=O)N(Cc2cccc(F)c2)c2ccccc21 (stereo not given)	none (no result: SNCA viab count, SNCA expr inh, IP6K1 inhibitor)
COc1ccc(OC)c(CN2CCNc3cnc(-c4ccccc4)cc3C2)c1	SNCA viab count inconclusive, SNCA expr inh inconclusive, KDM5B inhibitor 32µM
O=C(NCc1cccs1)c1nc(-c2ccc(F)cc2)c2cnccn12	KDM5B inhibitor 39.8µM
O=C(N[C@@H]1CN(c2ncccn2)C[C@H]1CO)c1cc2ccccc2[nH]1	KDM5B inhibitor 14.1µM
O=C(NCc1cccnc1)c1nc(-c2ccccc2)c2ccccn12	none
O=C1Nc2ccc(/C=C/c3ccccc3)cc2C(=O)N2CC[C@H](NS(=O)(=O)c3cccs3)[C@@H]12	SNCA expr inh inconclusive, KDM5B inhibitor 32µM
C#CCNC(=O)c1cc(-c2ccccc2C(F)(F)F)nc2c1cnn2C	none (no result: SNCA viab count, SNCA expr inh, KDM5B inhibitor)
O=C(NCC1CCCCC1)c1noc(-c2ccc[nH]c2=O)n1	none
FC(F)(F)c1ccc(N2C3CCC2CN(Cc2ccc(-c4cccs4)cc2)C3)cc1	SNCA expr inh inconclusive, KDM5B inhibitor 28µM
Cc1oc(-c2ccc(OC(C)C)cc2)nc1Cn1ccn2nc3c(c2c1=O)CCCC3	KDM5B inhibitor 28µM
CNC(=O)c1cc(-c2ccc(O)c(F)c2)cc2c1OCCN2Cc1cccnc1	KDM5B inhibitor 28µM
CN(C)CCNC(=O)c1ccc2c(c1)C1(CCCN(CC3CC3)C1)CN2C (stereo not given)	KDM5B inhibitor 35.5µM
Cn1c(CNC(=O)c2ccc3nccn3c2)nc2cc(C(F)(F)F)ccc21	KDM5B inhibitor 20µM
O=C(O)Cn1ccc2cc(OCCc3cccc(-c4cccc(F)c4)c3)cnc21	KDM5B inhibitor 40µM
COc1cc2ncnc(N3CC4CCC(C3)N4CC(F)(F)F)c2cc1OC	none
CCc1noc(-c2ccn3c(CNC(=O)c4ccc(C)c(C)c4)nnc3c2)n1	KDM5B inhibitor 3.2µM
O=C(O)/C(=C\c1cccnc1)NC(=O)c1ccccc1	none (no result: SNCA viab count, SNCA expr inh, IP6K1 inhibitor)
O=C(COc1ccccc1)N1CCNc2cnc(Nc3cccc(F)c3)nc2C1	KDM5B inhibitor 35µM
CCc1nc2nccc(-c3cccc(OC)c3)n2n1	KDM5B inhibitor 25µM
Cn1cccc1C(=O)N[C@@H]1CN(c2ncccn2)C[C@H]1CO	KDM5B inhibitor inconclusive
CC1=C[C@@H](CC#N)[C@H](C(C)C)C[C@H]1CC(=O)N1CCN(c2cnccn2)CC1	SNCA expr inh inconclusive, KDM5B inhibitor 35.5µM
COc1ccc(-c2ccnc(N[C@H]3CO[C@H]4[C@@H]3OC[C@@H]4NC(=O)c3ccc4c(c3)OCO4)n2)cc1	SNCA viab count inconclusive, SNCA expr inh inconclusive
N#Cc1cccc(NC(=O)N[C@H]2CO[C@H]3[C@@H]2OC[C@@H]3Nc2nccc(-c3cccs3)n2)c1	none
CN(C)CC(=O)N1CCC2(C1)CN(C)c1ccc(C(=O)NCc3cccs3)cc12 (stereo not given)	KDM5B inhibitor 40µM
Cn1cc(-c2ccccc2)c2nc(COc3ccc(Cl)cc3)cn2c1=O	SNCA viab count inconclusive, KDM5B inhibitor inconclusive
O=C(CCl)Nc1cccc(NC2=NS(=O)(=O)c3ccccc32)c1	SNCA viab count 29.9µM (no result: SNCA expr inh, KDM5B inhibitor)
CC(C)c1noc(CN(C)C(=O)c2cc(-c3cnn(C)c3)nc3ccccc23)n1	KDM5B inhibitor 28.2µM
CC(C)C(=O)NC1CCN(C(=O)c2ccc(-c3cccs3)cc2)CC1	none (no result: KDM5B inhibitor)
COc1cc(-c2ccnc3nc(Cc4ccc(F)cc4)nn23)cc(OC)c1OC	SNCA viab count inconclusive, SNCA expr inh inconclusive, KDM5B inhibitor inconclusive
O=C(NCCc1ccccc1F)c1nc2sccn2c1-c1ccc(F)cc1	none (no result: KDM5B inhibitor)
O=C(NCc1cccc(C(F)(F)F)c1)C1CCCN(Cc2cccc(-c3cccs3)c2)C1 (stereo not given)	none (no result: SNCA viab count, SNCA expr inh, KDM5B inhibitor)
CCc1noc(-c2ccn3c(CNC(=O)C4CCCCC4)nnc3c2)n1	KDM5B inhibitor 28µM
CC(=O)N1CCCN(c2ncnc3c2CN(C2CCCNCC2)C(=O)CN3C)CC1 (stereo not given)	none
O=C(CC1CNCCO1)N1CCc2nc(-c3ccc(Cl)cc3)[nH]c2C1 (stereo not given)	KDM5B inhibitor 25.1µM
CN1CCC2(C1)CN(CC1CCOCC1)c1ccc(C(=O)NCCc3ccccc3)cc12 (stereo not given)	KDM5B inhibitor 32µM
COc1ccc(OC)c(NC(=O)c2c(C)oc3ccn(Cc4cccc(F)c4)c(=O)c23)c1	KDM5B inhibitor 25µM
COc1cccc(C(=O)N2CC(N3C(=O)c4c(c(C)nn4-c4ccccc4)C3C)C2)c1 (stereo not given)	none (no result: SNCA viab count, SNCA expr inh, KDM5B inhibitor)
CCOc1ccc(NC(=O)c2cc(-c3ccccc3C(F)(F)F)nc3c2cnn3C)cc1	none (no result: SNCA viab count, SNCA expr inh, KDM5B inhibitor)
O=C(O)CCC1CCN(c2cc(NC3CC3)ncn2)CC1	SNCA expr inh 1.1µM
CC(=O)NC1(C)CCN(Cc2cccc(Nc3cccc(Cl)c3)c2)C1 (stereo not given)	KDM5B inhibitor inconclusive
